{"source": "ChEMBL document CHEMBL1961873", "about": "“Compounds: GSK PKIS; Assays: Nanosyn kinase panel” (2012)", "data": [{"molecular_target": "Ephrin type-A receptor 2 (Homo sapiens) (UniProt P29317)", "sequence (P29317 whole entry)": "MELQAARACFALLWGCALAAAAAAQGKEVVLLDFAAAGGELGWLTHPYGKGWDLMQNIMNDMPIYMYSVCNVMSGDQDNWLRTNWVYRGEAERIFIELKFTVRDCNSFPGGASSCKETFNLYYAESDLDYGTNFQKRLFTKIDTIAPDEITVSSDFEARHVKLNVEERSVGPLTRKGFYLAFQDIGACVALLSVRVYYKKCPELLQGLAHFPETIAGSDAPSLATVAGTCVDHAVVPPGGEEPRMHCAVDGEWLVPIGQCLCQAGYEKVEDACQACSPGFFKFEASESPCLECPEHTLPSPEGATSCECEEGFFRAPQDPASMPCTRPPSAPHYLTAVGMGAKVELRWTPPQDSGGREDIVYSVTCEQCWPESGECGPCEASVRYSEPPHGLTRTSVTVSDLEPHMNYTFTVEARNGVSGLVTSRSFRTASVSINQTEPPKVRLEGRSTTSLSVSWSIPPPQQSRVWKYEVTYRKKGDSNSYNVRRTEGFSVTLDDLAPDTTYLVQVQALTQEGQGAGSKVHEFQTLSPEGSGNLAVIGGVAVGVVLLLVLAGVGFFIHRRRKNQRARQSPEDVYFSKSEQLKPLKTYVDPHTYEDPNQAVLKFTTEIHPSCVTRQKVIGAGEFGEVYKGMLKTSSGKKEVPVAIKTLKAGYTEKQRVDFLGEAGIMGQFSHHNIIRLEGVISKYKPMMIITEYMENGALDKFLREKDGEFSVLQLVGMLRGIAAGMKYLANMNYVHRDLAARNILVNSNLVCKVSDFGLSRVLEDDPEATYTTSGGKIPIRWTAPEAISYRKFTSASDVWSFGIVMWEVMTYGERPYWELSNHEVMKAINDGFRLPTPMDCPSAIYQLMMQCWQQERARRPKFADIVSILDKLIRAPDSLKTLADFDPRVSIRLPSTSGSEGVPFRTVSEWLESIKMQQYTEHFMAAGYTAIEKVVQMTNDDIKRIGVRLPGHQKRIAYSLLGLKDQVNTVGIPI", "details": "at 1 µM", "units": {"inhibition": "%"}, "values": [{"smiles": "C[C@@H](Oc1cc(-n2cnc3ccc(OCC4CCN(C)CC4)cc32)sc1C(N)=O)c1ccccc1C(F)(F)F", "inhibition": -3.26}, {"smiles": "Cc1cc(O)cc(C)c1/C=C/c1cncc(C(=O)N(C)C)c1", "inhibition": 4.81}, {"smiles": "c1ccc(Nc2ncc(-c3ccccc3)o2)cc1", "inhibition": 0.47}, {"smiles": "COc1ccc(-c2nn3ncccc3c2-c2ccnc(Nc3cccc(C(F)(F)F)c3)n2)cc1", "inhibition": -0.64}, {"smiles": "Cc1ccc(NC(=O)CC2CC2)cc1-c1ccc(C(=O)NCC2CC2)cc1", "inhibition": 1.4}, {"smiles": "COC(=O)c1ccc2c(c1)C(=Cc1cc(Br)c(O)c(Br)c1)C(=O)N2", "inhibition": 0.89}, {"smiles": "Cc1ccc2c(-c3ccnc(Nc4ccc5c(c4)OCCO5)n3)c(-c3ccc(C(F)(F)F)cc3)nn2n1", "inhibition": 0.72}, {"smiles": "COc1cc(/C=N/Nc2ncnc3c2cnn3C(C)C)ccc1O", "inhibition": 21.1}, {"smiles": "Nc1ccc(C#Cc2cncnc2Nc2ccc(OCc3cccc(F)c3)c(Cl)c2)cc1", "inhibition": 0.03}, {"smiles": "ON=C1CCc2cc(-c3nc(C4CCNCC4)[nH]c3-c3ccncc3)ccc21", "inhibition": 0.6}, {"smiles": "COc1cccc(-n2ncc3c(N/N=C/c4ccc(C)cc4)ncnc32)c1", "inhibition": 1.1}, {"smiles": "CCS(=O)(=O)c1ccc(OC)c(Nc2ncc(-c3cccc(OC)c3)o2)c1", "inhibition": 3.85}, {"smiles": "CC(C)c1ccc2c(c1)NC(=O)/C2=N/Nc1ccc(S(N)(=O)=O)cc1", "inhibition": -1.68}, {"smiles": "Cc1cc(Cl)cc2c1NC(=O)C2=NNc1ccc(S(N)(=O)=O)cc1", "inhibition": 1.02}, {"smiles": "CC(C)c1ccc(Nc2nccc(-c3cnn4ncccc34)n2)cc1", "inhibition": 0.28}, {"smiles": "N#Cc1cccc(Nc2nccc(-c3cnn4ncccc34)n2)c1", "inhibition": 15}, {"smiles": "Oc1cccc(-c2nc(-c3ccccc3)[nH]c2-c2ccncc2)c1", "inhibition": 7.66}, {"smiles": "CN1CCN(C(=O)c2ccc(NC(=O)Nc3ccc(N(C)c4ccnc(Nc5ccc(CS(C)(=O)=O)cc5)n4)cc3)cc2)CC1", "inhibition": 5.09}, {"smiles": "COC(=O)Nc1nc2cc(Oc3ccc(NC(=O)Nc4cccc(Br)c4)cc3)ccc2[nH]1", "inhibition": 55.2}, {"smiles": "COc1cccc(-n2ncc3c(N/N=C/c4ccc(S(C)(=O)=O)cc4)ncnc32)c1", "inhibition": 1.45}, {"smiles": "NS(=O)(=O)c1ccc(NC=C2C(=O)Nc3ccc4ncsc4c32)cc1", "inhibition": 7.25}, {"smiles": "CS(=O)(=O)CCNCc1nc(-c2ccc3ncnc(Nc4ccc(OCc5cccc(C(F)(F)F)c5)cc4)c3c2)cs1", "inhibition": 0.05}, {"smiles": "C[C@@H](Oc1cc(-n2cnc3ccc(OC[C@@H](O)CO)cc32)sc1C(N)=O)c1ccccc1Cl", "inhibition": -4.51}, {"smiles": "NS(=O)(=O)c1ccc(-c2cc3ccncc3cc2OCc2ccccc2)cc1", "inhibition": 0.7}, {"smiles": "NS(=O)(=O)c1ccc(Nc2cc(-c3cccc(O)c3)n[nH]2)cc1", "inhibition": 0.64}, {"smiles": "Cc1ccc(Nc2ccnc(Nc3cccc(C(N)=O)c3)n2)cc1O", "inhibition": 23.3}, {"smiles": "COc1cccc(-n2nc(C)c3c(N/N=C(\\C)c4ccncc4)ncnc32)c1", "inhibition": -1.94}, {"smiles": "CCn1c(-c2nonc2N)nc2ccc(F)cc21", "inhibition": 0.43}, {"smiles": "COc1cc2ncn(-c3cc(OCc4ccccc4S(C)(=O)=O)c(C#N)s3)c2cc1OC", "inhibition": 34.4}, {"smiles": "COc1cc2ncnc(Nc3ccc(C)c(O)c3)c2cc1OC", "inhibition": 10.6}, {"smiles": "NS(=O)(=O)c1cccc(-c2cc3ccncc3cc2OCc2ccccc2)c1", "inhibition": 1.53}, {"smiles": "COC(=O)c1cncc(/C=C/c2c(C)cc(O)cc2C)c1", "inhibition": 40.2}, {"smiles": "COc1cc(Nc2nccc(-c3cnn4ncccc34)n2)cc(OC)c1", "inhibition": 24.3}]}, {"molecular_target": "T1, Ephrin type-A receptor 3 (Homo sapiens) (UniProt P29320)", "T1 sequence (whole entry)": "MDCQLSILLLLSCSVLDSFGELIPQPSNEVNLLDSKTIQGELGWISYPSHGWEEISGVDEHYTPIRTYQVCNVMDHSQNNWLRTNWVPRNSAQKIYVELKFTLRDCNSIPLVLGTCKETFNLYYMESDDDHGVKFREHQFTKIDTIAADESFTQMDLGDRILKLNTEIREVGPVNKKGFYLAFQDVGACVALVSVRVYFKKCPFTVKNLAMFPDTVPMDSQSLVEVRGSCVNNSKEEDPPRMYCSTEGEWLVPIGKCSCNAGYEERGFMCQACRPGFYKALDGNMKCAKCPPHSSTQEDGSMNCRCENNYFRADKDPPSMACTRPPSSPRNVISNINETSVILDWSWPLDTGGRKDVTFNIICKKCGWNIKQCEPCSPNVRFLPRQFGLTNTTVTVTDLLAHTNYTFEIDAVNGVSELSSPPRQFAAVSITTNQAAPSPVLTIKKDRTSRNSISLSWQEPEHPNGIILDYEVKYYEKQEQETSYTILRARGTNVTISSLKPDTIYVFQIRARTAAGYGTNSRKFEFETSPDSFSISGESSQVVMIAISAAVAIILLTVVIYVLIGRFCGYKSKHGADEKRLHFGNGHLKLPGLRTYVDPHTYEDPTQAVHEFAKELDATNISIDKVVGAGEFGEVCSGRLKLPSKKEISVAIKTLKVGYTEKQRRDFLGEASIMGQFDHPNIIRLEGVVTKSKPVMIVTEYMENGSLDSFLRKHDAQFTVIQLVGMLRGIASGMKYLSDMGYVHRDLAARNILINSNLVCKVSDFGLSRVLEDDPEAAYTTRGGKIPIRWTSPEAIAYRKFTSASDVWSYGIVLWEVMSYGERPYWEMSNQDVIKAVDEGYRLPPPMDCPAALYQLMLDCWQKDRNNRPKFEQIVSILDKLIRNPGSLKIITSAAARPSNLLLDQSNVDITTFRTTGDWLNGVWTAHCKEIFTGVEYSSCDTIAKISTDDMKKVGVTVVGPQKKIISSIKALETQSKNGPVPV", "details": "at 0.1 µM", "units": {"inhibition": "%"}, "values": [{"smiles": "C[C@@H](Oc1cc(-n2cnc3ccc(OCC4CCN(C)CC4)cc32)sc1C(N)=O)c1ccccc1C(F)(F)F", "inhibition": -6.9}, {"smiles": "Cc1cc(O)cc(C)c1/C=C/c1cncc(C(=O)N(C)C)c1", "inhibition": 6.48}, {"smiles": "c1ccc(Nc2ncc(-c3ccccc3)o2)cc1", "inhibition": 3.55}, {"smiles": "COc1ccc(-c2nn3ncccc3c2-c2ccnc(Nc3cccc(C(F)(F)F)c3)n2)cc1", "inhibition": 4.37}, {"smiles": "Cc1ccc(NC(=O)CC2CC2)cc1-c1ccc(C(=O)NCC2CC2)cc1", "inhibition": 3.45}, {"smiles": "COC(=O)c1ccc2c(c1)C(=Cc1cc(Br)c(O)c(Br)c1)C(=O)N2", "inhibition": 0.28}, {"smiles": "Cc1ccc2c(-c3ccnc(Nc4ccc5c(c4)OCCO5)n3)c(-c3ccc(C(F)(F)F)cc3)nn2n1", "inhibition": 1.81}, {"smiles": "COc1cc(/C=N/Nc2ncnc3c2cnn3C(C)C)ccc1O", "inhibition": 3.55}, {"smiles": "Nc1ccc(C#Cc2cncnc2Nc2ccc(OCc3cccc(F)c3)c(Cl)c2)cc1", "inhibition": 3.68}, {"smiles": "ON=C1CCc2cc(-c3nc(C4CCNCC4)[nH]c3-c3ccncc3)ccc21", "inhibition": 0.3}, {"smiles": "COc1cccc(-n2ncc3c(N/N=C/c4ccc(C)cc4)ncnc32)c1", "inhibition": 3.28}, {"smiles": "CCS(=O)(=O)c1ccc(OC)c(Nc2ncc(-c3cccc(OC)c3)o2)c1", "inhibition": 5.57}, {"smiles": "CC(C)c1ccc2c(c1)NC(=O)/C2=N/Nc1ccc(S(N)(=O)=O)cc1", "inhibition": -0.36}, {"smiles": "Cc1cc(Cl)cc2c1NC(=O)C2=NNc1ccc(S(N)(=O)=O)cc1", "inhibition": 3.32}, {"smiles": "CC(C)c1ccc(Nc2nccc(-c3cnn4ncccc34)n2)cc1", "inhibition": 1.96}, {"smiles": "N#Cc1cccc(Nc2nccc(-c3cnn4ncccc34)n2)c1", "inhibition": 8.11}, {"smiles": "Oc1cccc(-c2nc(-c3ccccc3)[nH]c2-c2ccncc2)c1", "inhibition": 7.79}, {"smiles": "CN1CCN(C(=O)c2ccc(NC(=O)Nc3ccc(N(C)c4ccnc(Nc5ccc(CS(C)(=O)=O)cc5)n4)cc3)cc2)CC1", "inhibition": 0.72}, {"smiles": "COC(=O)Nc1nc2cc(Oc3ccc(NC(=O)Nc4cccc(Br)c4)cc3)ccc2[nH]1", "inhibition": 13}, {"smiles": "COc1cccc(-n2ncc3c(N/N=C/c4ccc(S(C)(=O)=O)cc4)ncnc32)c1", "inhibition": -2.15}, {"smiles": "NS(=O)(=O)c1ccc(NC=C2C(=O)Nc3ccc4ncsc4c32)cc1", "inhibition": 5.57}, {"smiles": "CS(=O)(=O)CCNCc1nc(-c2ccc3ncnc(Nc4ccc(OCc5cccc(C(F)(F)F)c5)cc4)c3c2)cs1", "inhibition": 2.99}, {"smiles": "C[C@@H](Oc1cc(-n2cnc3ccc(OC[C@@H](O)CO)cc32)sc1C(N)=O)c1ccccc1Cl", "inhibition": -2.37}, {"smiles": "NS(=O)(=O)c1ccc(-c2cc3ccncc3cc2OCc2ccccc2)cc1", "inhibition": 2.29}, {"smiles": "NS(=O)(=O)c1ccc(Nc2cc(-c3cccc(O)c3)n[nH]2)cc1", "inhibition": 6.18}, {"smiles": "Cc1ccc(Nc2ccnc(Nc3cccc(C(N)=O)c3)n2)cc1O", "inhibition": 14.3}, {"smiles": "COc1cccc(-n2nc(C)c3c(N/N=C(\\C)c4ccncc4)ncnc32)c1", "inhibition": -0.57}, {"smiles": "CCn1c(-c2nonc2N)nc2ccc(F)cc21", "inhibition": 4.17}, {"smiles": "COc1cc2ncn(-c3cc(OCc4ccccc4S(C)(=O)=O)c(C#N)s3)c2cc1OC", "inhibition": 8.09}, {"smiles": "COc1cc2ncnc(Nc3ccc(C)c(O)c3)c2cc1OC", "inhibition": 6.24}, {"smiles": "NS(=O)(=O)c1cccc(-c2cc3ccncc3cc2OCc2ccccc2)c1", "inhibition": 2.7}, {"smiles": "COC(=O)c1cncc(/C=C/c2c(C)cc(O)cc2C)c1", "inhibition": 7.42}, {"smiles": "COc1cc(Nc2nccc(-c3cnn4ncccc34)n2)cc(OC)c1", "inhibition": 3.17}]}]}
